These results are taken from PubChem BioAssay (Tox21).

Calls of active or inactive are those of the source. Unless noted, the call rests on the fitted dose curve; in most records, active means well fitted curve in the direction sought with a large enough effect in the repeat runs; inconclusive means weak or mixed curves; inactive means no such curve, though single readings can be large; an effect the other way counts as inactive or inconclusive.

The nature of assay [1]: qHTS assay to identify small molecule antagonists of the thyroid receptor (TR) signaling pathway - cell viability counter screen (AID 743064). Further: nearly all actives have a fitted effect of over 50% in size. Further: potency means the concentration at half of the fitted maximal effect. Summed up:
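Rat GH3 pituitary tumor cells stably expressing two TR response elements driving luciferase were plated, rested 4 h, then dosed with library compounds and T3 (1 nM final). After 23.5 h at 37 °C, CellTiter-Fluor was added for 30 min and fluorescence recorded.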
On the technique in general: In qHTS, concentration-response curves come from the screen itself.

Assay [2] is described as follows: qHTS assay to identify small molecule antagonists of the estrogen receptor alpha (ER-alpha) signaling pathway - cell viability counter screen (AID 743074; calls by dose curve;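 further: HEK293 cells carrying ER-alpha-UAS-bla reporter stimulated with 17beta-estradiol; nearly all actives have a fitted effect of over 45% in size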; further: potency means the concentration at half of the fitted maximal effect).
Assay [3] concerns the target Aryl hydrocarbon receptor (Homo sapiens) (UniProt P35869). Kind of assay: qHTS assay to identify small molecule that activate the aryl hydrocarbon receptor (AhR) signaling pathway (AID 743085). Further: nearly all actives have a fitted effect of over 15% in size. Further: potency means the concentration at half of the fitted maximal effect.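 On activation: HG2L7.5c1 human HepG2 liver cells with stably integrated DRE-driven firefly reporter; series mostly up to about 70 µM.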 Summed up:
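Compounds were tested in HepG2 hepatocellular carcinoma cells harbouring a stably integrated luciferase gene under control of 20 DREs. Increased reporter signal after 24 h treatment at 37C was taken as AhR activation.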

The nature of assay [4]: qHTS assay to identify small molecule that activate the aryl hydrocarbon receptor (AhR) signaling pathway - cell viability counter screen (AID 743086). Further: nearly all actives have a fitted effect of over 45% in size. Further: potency means the concentration at half of the fitted maximal effect. An outline of the steps: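 HepG2-AhR-luc (HG2L7.5c1) cells, 4000/well, treated 24 h at 37 C with compound; viability measured as CellTiter-Fluor fluorescence after 30 min in the same wells as the luciferase read.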
Assay [5] is described as follows: qHTS assay to identify small molecule antagonists of the peroxisome proliferator-activated receptor gamma (PPARg) signaling pathway - cell viability counter screen (AID 743194). Further: potency means the concentration at half of the fitted maximal effect; nearly all actives have a fitted effect of over 55% in size. Summed up: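 Cytotoxicity counter screen in PPARg-bla HEK293H cells, same wells as reporter assay. Compounds plus 50 nM rosiglitazone (final) for 17 h at 37 C, then viability read by CellTiter-Glo luminescence.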

The nature of assay [6]: qHTS assay for small molecule agonists of the antioxidant response element (ARE) signaling pathway - cell viability counter screen (AID 743203; calls by dose curve; further: potency means the concentration at half of the fitted maximal effect; nearly all actives have a fitted effect of over 55% in size). An outline of the steps: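 Compounds in DMSO were pinned onto ARE-bla HepG2 cells plated 5 hrs earlier at 2,000 cells/well. Sixteen hours later at 37C/5% CO2, CellTiter-Glo was added and luminescence measured after 30 min at room temperature.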

A short description of assay [7]: qHTS assay for small molecule activators of the heat shock response signaling pathway - cell viability counter screen (AID 743209). Further: nearly all actives have a fitted effect of over 50% in size. Summed up:
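Counter screen for cytotoxicity in HeLa HSE-bla reporter cells. Treatment was 5 h at 37 C; viability was detected by luminescent ATP assay (CellTiter-Glo) in the same wells as the beta-lactamase read.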

Assay [8] can be described thus: qHTS assay to identify small molecule antagonists of the thyroid receptor (TR) signaling pathway (AID 743065). Further: nearly all actives have a fitted effect of over 55% in size. Further: potency means the concentration at half of the fitted maximal effect. An outline of the steps:
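GH3.TRE-Luc rat pituitary cells (two TREs driving luciferase) were dosed with compound, then stimulated with 1 nM T3 (final) for 23.5 h at 37 C. ONE-Glo luminescence was the read-out, with CellTiter-Fluor fluorescence as the cytotoxicity counter-screen.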

For assay [9], the system named is thyroid hormone receptor (rat, GH3 cells). The experiment in a line: qHTS assay to identify small molecule agonists of the thyroid receptor (TR) signaling pathway (AID 743066; calls by dose curve).
Assay [10] deals with Estrogen receptor (Homo sapiens) (UniProt P03372). Kind of assay: qHTS assay to identify small molecule antagonists of the estrogen receptor alpha (ER-alpha) signaling pathway (AID 743069; active means well fitted curve in the direction sought with a large enough effect in the signal ratio in the repeat runs, not every such curve was filed as active; inconclusive means weak or mixed curves, or effect the other way; inactive means no such curve, though single readings can be large or run the other way; the % refers to the signal ratio). Summed up: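 Reporter cells (ER-alpha-bla, HEK293 background) are conditioned overnight in stripped-serum medium (2% charcoal-stripped FBS). Compound and 17beta-estradiol exposure runs 18 hr at 37C, 5% CO2.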
Chain of Estrogen receptor (Homo sapiens) (P03372 whole entry, looked up): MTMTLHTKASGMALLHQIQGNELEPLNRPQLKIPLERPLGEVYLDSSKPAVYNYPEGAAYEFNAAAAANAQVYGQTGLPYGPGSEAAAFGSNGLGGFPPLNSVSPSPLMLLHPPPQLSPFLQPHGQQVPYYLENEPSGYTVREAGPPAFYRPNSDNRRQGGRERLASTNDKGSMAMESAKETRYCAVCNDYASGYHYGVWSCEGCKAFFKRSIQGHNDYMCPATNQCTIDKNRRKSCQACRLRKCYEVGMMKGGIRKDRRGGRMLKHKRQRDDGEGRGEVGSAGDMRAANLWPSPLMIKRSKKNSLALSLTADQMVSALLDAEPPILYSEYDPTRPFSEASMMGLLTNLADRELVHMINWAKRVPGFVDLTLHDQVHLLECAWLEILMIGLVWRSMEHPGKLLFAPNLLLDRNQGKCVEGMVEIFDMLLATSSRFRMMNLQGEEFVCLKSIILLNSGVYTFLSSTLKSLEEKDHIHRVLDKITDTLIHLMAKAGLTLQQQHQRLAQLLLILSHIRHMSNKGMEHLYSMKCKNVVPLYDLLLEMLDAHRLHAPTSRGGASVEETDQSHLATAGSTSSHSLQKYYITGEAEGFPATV

Assay [11] has the same target. Kind of assay: qHTS assay to identify small molecule agonists of the estrogen receptor alpha (ER-alpha) signaling pathway (AID 743075; calls by dose curve;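 further: HEK293 GripTite cells with ER-alpha and UAS-driven beta-lactamase reporter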; further: potency means the concentration at half of the fitted maximal effect).
Assay [12] shares this target. The experiment in a line: qHTS assay to identify small molecule agonists of the estrogen receptor alpha (ER-alpha) signaling pathway using the BG1 cell line (AID 743079). Further: nearly all actives have a fitted effect of over 20% in size. Further: potency means the concentration at half of the fitted maximal effect.
Assay [13] can be described thus: qHTS assay to identify small molecule antagonists of the estrogen receptor alpha (ER-alpha) signaling pathway using the BG1 cell line (AID 743080; calls by dose curve;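 further: BG1 cells stimulated with 17beta-estradiol alongside compound; series mostly up to about 70 µM; nearly all actives have a fitted effect of over 25% in size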). Summed up: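 BG1-Luc-4E2 cells (endogenous full-length ER-alpha, stable 4×ERE-luciferase) were starved 5 days in phenol-red-free medium with 10% charcoal-stripped FBS, plated 24 h, then given compound plus 17beta-estradiol for 21.5 h at 37 C; ONE-Glo luminescence read after 30 min.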

Assay [14] is described as follows: qHTS assay to identify small molecule antagonists of the estrogen receptor alpha (ER-alpha) signaling pathway using the BG1 cell line - cell viability counter screen (AID 743081).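 Further: compound given together with 17beta-estradiol as the ER stimulus; nearly all actives have a fitted effect of over 45% in size.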 Further: potency means the concentration at half of the fitted maximal effect.
In a further assay the target is Aromatase (Homo sapiens) (UniProt P11511). Kind of assay: qHTS assay to identify aromatase inhibitors (AID 743083). Further: series mostly up to about 70 µM; nearly all actives have a fitted effect of over 55% in size.
Chain of Aromatase (Homo sapiens) (P11511 whole entry, looked up): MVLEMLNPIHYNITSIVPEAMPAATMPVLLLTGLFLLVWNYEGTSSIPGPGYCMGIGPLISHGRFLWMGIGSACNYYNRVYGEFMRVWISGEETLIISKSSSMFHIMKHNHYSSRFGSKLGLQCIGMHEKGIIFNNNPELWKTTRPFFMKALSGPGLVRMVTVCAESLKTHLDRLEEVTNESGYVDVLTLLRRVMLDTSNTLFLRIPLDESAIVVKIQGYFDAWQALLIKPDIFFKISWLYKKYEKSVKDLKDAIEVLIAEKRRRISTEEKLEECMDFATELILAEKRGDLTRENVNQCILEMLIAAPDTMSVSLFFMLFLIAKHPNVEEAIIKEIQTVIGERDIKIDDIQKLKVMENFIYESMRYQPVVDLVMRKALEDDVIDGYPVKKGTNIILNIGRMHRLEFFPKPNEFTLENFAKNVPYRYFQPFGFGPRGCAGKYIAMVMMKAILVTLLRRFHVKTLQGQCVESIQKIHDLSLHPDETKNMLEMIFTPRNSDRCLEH
A short description of assay [15]: qHTS assay to identify aromatase inhibitors - cell viability counter screen (AID 743084). Further: potency means the concentration at half of the fitted maximal effect.
The target in assay [16] is Peroxisome proliferator-activated receptor gamma (Homo sapiens) (UniProt P37231). The experiment in a line: qHTS assay to identify small molecule agonists of the peroxisome proliferator-activated receptor gamma (PPARg) signaling pathway (AID 743094; active means well fitted activation curve with a large enough effect in the signal ratio in the repeat runs, not every such curve was filed as active; inconclusive means weak or mixed curves, or effect the other way; inactive means no such curve, though single readings can be large or run the other way; the % refers to the signal ratio). An outline of the steps:
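Following 5 h plating at 37C, PPARg-bla HEK293H cells receive compound or DMSO for 17 h; fluorescence intensity is recorded after LiveBLAzer B/G loading for 1 h at room temperature.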

Chain of Peroxisome proliferator-activated receptor gamma (Homo sapiens) (P37231 whole entry, looked up): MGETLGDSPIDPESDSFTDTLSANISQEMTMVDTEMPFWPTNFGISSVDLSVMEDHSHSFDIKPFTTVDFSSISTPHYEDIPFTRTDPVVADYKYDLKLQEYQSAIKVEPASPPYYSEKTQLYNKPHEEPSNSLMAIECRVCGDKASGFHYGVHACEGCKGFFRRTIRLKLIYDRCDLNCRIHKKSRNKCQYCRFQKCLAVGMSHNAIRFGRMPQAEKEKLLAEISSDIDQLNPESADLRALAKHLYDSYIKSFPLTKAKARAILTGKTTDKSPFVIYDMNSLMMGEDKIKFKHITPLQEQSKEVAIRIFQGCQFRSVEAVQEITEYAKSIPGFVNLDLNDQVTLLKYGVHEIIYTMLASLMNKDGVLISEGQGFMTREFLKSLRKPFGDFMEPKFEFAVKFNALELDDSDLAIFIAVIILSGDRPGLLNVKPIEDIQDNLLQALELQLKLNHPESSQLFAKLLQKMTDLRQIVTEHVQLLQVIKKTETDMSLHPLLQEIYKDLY
Chain of Aryl hydrocarbon receptor (Homo sapiens) (P35869 whole entry, looked up): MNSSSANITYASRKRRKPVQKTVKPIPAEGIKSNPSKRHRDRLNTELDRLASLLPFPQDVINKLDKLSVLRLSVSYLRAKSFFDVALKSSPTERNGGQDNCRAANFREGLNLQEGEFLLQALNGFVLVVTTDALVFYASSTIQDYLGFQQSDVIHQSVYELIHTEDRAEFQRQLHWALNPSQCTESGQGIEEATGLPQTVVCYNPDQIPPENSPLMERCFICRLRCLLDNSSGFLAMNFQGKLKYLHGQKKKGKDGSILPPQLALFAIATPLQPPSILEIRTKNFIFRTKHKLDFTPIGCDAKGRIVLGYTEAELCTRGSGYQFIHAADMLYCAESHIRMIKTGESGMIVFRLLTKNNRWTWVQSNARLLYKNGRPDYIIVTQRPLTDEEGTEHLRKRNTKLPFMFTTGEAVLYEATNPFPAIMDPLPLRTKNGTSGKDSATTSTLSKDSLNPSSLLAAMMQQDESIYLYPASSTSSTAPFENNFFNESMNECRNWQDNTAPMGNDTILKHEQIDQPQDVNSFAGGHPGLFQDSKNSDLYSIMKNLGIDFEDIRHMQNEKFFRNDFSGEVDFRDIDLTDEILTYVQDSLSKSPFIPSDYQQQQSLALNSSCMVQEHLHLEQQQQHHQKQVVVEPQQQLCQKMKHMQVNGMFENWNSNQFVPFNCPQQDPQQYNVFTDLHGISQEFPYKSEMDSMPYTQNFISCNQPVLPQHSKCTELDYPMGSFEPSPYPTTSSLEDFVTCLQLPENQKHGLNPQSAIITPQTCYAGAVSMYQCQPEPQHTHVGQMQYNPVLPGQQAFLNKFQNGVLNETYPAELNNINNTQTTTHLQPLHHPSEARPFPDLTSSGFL

For the compound `O=C(CCCCCCCCc1cccnc1)N1CCC(C=C(c2ccccc2)c2ccccc2)CC1`, the Potency in [1] is 27.3 µM (active); in assay [2], 43.6 µM (active); in [5], 19.5 µM (active); in assay [6], 15.4 µM (active). Further, the Potency entry in assay [3], in assay [4] and in assay [7] was “inactive” in each case.

As to `O=C(O)COc1ccc(C(=O)c2cccs2)c(Cl)c1Cl`, the Potency entry in [8], in assay [9], in assay [10], in assay [2], in [11] and in [12] was “inactive” in each case. Further, the Potency entry (in [13]; in assay [14]; with Aromatase (Homo sapiens); in assay [15]; in assay [3]; in [4]) was “inactive” throughout. Moreover, the Potency entry in assay [16] was “inactive”.

Turning to `CO/N=C(\C(=O)N[C@@H]1C(=O)N2C(C(=O)O)=C(C[N+]3(C)CCCC3)CS[C@H]12)c1csc(N)n1`, the Potency result in assay [1], in assay [9], in [10], in assay [2], in assay [11] and in assay [12] was “inactive” in each case. Moreover, the Potency entry (in assay [13]; in assay [14]; with Aromatase (Homo sapiens); in [15]; in assay [4]; in assay [16]) was “inactive” throughout.

For `CCOc1ccc(S(=O)(=O)O)c2cccnc12`, the Potency result in assay [8], in assay [9], in [10], in assay [2], in assay [13] and in assay [14] was “inactive” in each case. Besides, the Potency entry (with Aromatase (Homo sapiens); in assay [15]; in [3]; in [4]) was “inactive” throughout. Moreover, the Potency was 23.9 µM [inconclusive] (active) in assay [11] and 6.68 µM (active) in assay [12].

For the compound `Cc1ccc(C(C)(C)c2ccc(C)cc2)cc1`, the Potency entry in assay [8], in assay [9], in [10], in assay [2], in assay [11] and in assay [12] was “inactive” each time. In addition, the Potency entry (in assay [13]; in assay [14]; with Aromatase (Homo sapiens); in [15]; in assay [3]; in [4]) was “inactive” each time. In addition, the Potency entry in assay [16] was “inactive”.

Turning to `CO/N=C(\C(=O)N[C@@H]1C(=O)N2C(C(=O)[O-])=C(C[n+]3ccc(N)n3CCO)CS[C@H]12)c1csc(N)n1`, the Potency result (in [1]; in assay [2]; in assay [14]; in the assay with Aromatase (Homo sapiens); in [15]; in assay [3]) was “inactive” each time. In addition, the Potency result in assay [4] and in [16] was “inactive” in each case.

On to `CN=C(N)NCCC[C@H](N)C(=O)O`, for which the Potency entry (in assay [1]; in assay [2]; in assay [14]; in the assay with Aromatase (Homo sapiens); in assay [15]; in assay [3]) was “inactive” each time.

For the compound `Cc1ncc(C[n+]2csc(CCOP(=O)(O)O)c2C)c(N)n1`, the Potency entry (in assay [1]; in assay [2]; in assay [14]; with Aromatase (Homo sapiens); in [15]; in [3]) was “inactive” throughout. In addition, the Potency result in [4] is “inactive”.

As to `C[S+](C)CCC(N)C(=O)O` (stereo unspecified), the Potency entry in assay [8], in [9], in assay [10], in assay [2], in assay [11] and in [12] was “inactive” throughout. The Potency entry (in assay [13]; in assay [14]; with Aromatase (Homo sapiens); in assay [15]; in [3]; in assay [4]) was “inactive” in each case. Moreover, the Potency entry in assay [16] was “inactive”.

For `CC(=O)N[C@@H](C=O)[C@H](O)[C@H](O)[C@@H](O)CO`, the Potency entry in assay [8], in assay [9], in assay [10], in assay [2], in assay [11] and in assay [12] was “inactive” in each case. The Potency entry (in assay [13]; in assay [14]; with Aromatase (Homo sapiens); in assay [15]; in assay [3]; in assay [4]) was “inactive” in each case. In addition, the Potency entry in assay [16] was “inactive”.

Regarding `O=C(O)/C=C/C(O)c1ccc(Cl)cc1` (stereo unspecified), the Potency entry (in assay [1]; in assay [9]; in [2]; in [14]; in the assay with Aromatase (Homo sapiens); in [15]) was “inactive” in each case. Further, the Potency entry in [3] and in assay [4] was “inactive” throughout.

For `O=S(=O)(O)CC(S)CS` (stereo unspecified), the Potency result (in [1]; in assay [9]; in assay [2]; in assay [14]; with Aromatase (Homo sapiens); in assay [15]) was “inactive” throughout. Further, the Potency entry in assay [3] and in [4] was “inactive” each time.

In the case of `COc1c(O)cc2c(c1O)[C@@H]1O[C@H](CO)[C@@H](O)[C@H](O)[C@H]1OC2=O`, the Potency entry in assay [1], in [9], in assay [10], in assay [11], in assay [12] and in assay [13] was “inactive” throughout. Moreover, the Potency entry (in [14]; with Aromatase (Homo sapiens); in assay [15]; in [3]; in [4]; in assay [16]) was “inactive” throughout.

Turning to `CCN(CC)CC#CCOC(=O)C(O)(c1ccccc1)C1CCCCC1` (stereo unspecified), the Potency was 13.3 µM (active) in [1], 9.44 µM (active) in [14], 11.9 µM (active) in assay [15] and 18.8 µM (active) in assay [4]. In addition, the Potency entry (in [9]; in assay [2]; with Aromatase (Homo sapiens)) was “inactive” in each case.

As for `CN1C(C(=O)Nc2ccccn2)C(=O)c2sc(Cl)cc2S1(=O)=O` (stereo unspecified), the Potency entry in [8], in [9], in assay [10], in assay [2], in [11] and in assay [12] was “inactive” in each case. Besides, the Potency result (in assay [13]; with Aromatase (Homo sapiens); in assay [15]; in [3]; in [4]) was “inactive” each time.

Turning to `CC(C)OC(=O)Nc1ccc2nc(-c3cscn3)[nH]c2c1`, the results for the Potency in assay [8], in [12] and in [3] were 3.76 µM (active), 2.11 µM (active) and 6.68 µM (active), respectively. Besides, the Potency entry (in assay [9]; in [2]; in assay [11]; with Aromatase (Homo sapiens); in assay [15]; in assay [4]) was “inactive” each time.

`NS(=O)(=O)c1cc(Cl)c(Cl)c(S(N)(=O)=O)c1`: the Potency entry (in assay [8]; in assay [9]; in assay [2]; in assay [14]; with Aromatase (Homo sapiens); in [15]) was “inactive” in each case. Besides, in assay [3], the Potency entry was “inactive”.
